USP2a block – USP2a (human) protease inhibition | O75604 | Potency, µM (highest dose often 38.3 µM), for inactives: top-dose activity change, negative = inhibition, hits mostly inhibitors | USP2 core, Ub-CHOP2 coupled fluorogenic reporter, 485/531 | hit rate 0.01% among 330,000;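 further: potency means the concentration at half of the fitted maximal effect; plate controls were DMSO wells for no effect and full inhibition by NEM control for full effect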
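Deubiquitinase activity read as fluorescence (485/531 nm) after Ub-CHOP2 cleavage activates the enterokinase reporter on its substrate; USP2 core 10nM, Ub-CHOP2 and substrate 25nM each, 30min compound preincubation then 60min RT; data normalized to NEM, curves fitted.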
Eya2 phos inh – blocks the phosphatase activity of human Eya2 | hit rate 0.006% among 330,000 | AID 488837 | O00167 | Potency, µM (titrated, usually from 76.9 µM), for inactives: at the top dose activity, negative = inhibition, usual class: inhibitors | recombinant Eya2, OMFP fluorescence dephosphorylation (OMFP is methylfluorescein phosphate); further: potency means the concentration at half of the fitted maximal effect; on the % scale 0 is the no-effect control and ±100 the full control effect
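Eya2 (0.2 uM) preincubated 10 min at ambient with compound, then OMFP substrate added at 50 uM; 10 min reaction in 50 mM HEPES pH 7.5, 50 mM NaCl, 5 uM MgCl2, 0.05% BSA, 1 mM DTT. Fluorescence read at Ex 485/Em 525 nm.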
D1 antag – human D1 dopamine receptor antagonism. P21728. HEK293 TREx D1 cells, calcium flux, dopamine EC80; stronger effect = lower value. activity change, negative = inhibition, % at 10 µM. hit rate 3.2% among 360,000. AID 504652; in the data active means activity change below about -30%; further: on the % scale 0 is the no-effect control and ±100 the full control effect
Target sequence (P21728 whole entry, looked up): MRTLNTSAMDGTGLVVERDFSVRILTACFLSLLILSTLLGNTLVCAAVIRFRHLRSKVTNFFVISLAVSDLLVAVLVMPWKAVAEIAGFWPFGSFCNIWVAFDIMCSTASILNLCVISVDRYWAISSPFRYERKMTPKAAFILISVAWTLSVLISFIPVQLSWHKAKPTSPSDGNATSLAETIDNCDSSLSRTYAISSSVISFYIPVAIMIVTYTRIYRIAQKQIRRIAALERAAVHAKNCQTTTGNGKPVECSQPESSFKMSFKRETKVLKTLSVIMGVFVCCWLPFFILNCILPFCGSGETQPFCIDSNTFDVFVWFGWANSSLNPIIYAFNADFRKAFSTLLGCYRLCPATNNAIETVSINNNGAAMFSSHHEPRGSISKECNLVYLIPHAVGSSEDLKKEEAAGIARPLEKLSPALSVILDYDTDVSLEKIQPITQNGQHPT
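After overnight tetracycline induction at 30 C, force-coupled D1 HEK293 cells took up a no-wash calcium dye at room temperature. Compounds were added and monitored 180 s, and the response to EC80 dopamine was then recorded.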
D1 agonist – agonists of human D1 dopamine receptor | P21728 | HEK293 T-REx D1 cells, calcium flux, agonist mode | activation, % at 2 µM | hit rate 1% among 360,000; in the data active means activation above about 30%; further: 0% is about no effect
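Agonism was scored from calcium flux recorded over 180 s (1 read/s) after pintool compound addition, following a 10-cycle baseline. Cells were inducible force-coupled HEK293 TREx D1, plated overnight at 30 C and loaded with no-wash calcium dye.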
GALK inhibitor – inhibitors of human galactokinase. P51570. Purified GALK, Kinase-Glo residual ATP luminescence. Potency, µM (top dose mostly 57.5 µM), for the others: at the top dose activity change, negative = inhibition, hits mostly inhibitors. hit rate 0.007% among 270,000. AID 1868; further: potency means the concentration at half of the fitted maximal effect; on the % scale 0 is the no-effect control and ±100 the full control effect
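Human GALK (5 nM) with 35 uM ATP and 100 uM galactose in 20 mM HEPES pH 8.0, 5 mM MgCl2, 60 mM NaCl, 1 mM DTT, 0.01% BSA. After 1 h at room temperature, leftover ATP was read by Kinase-Glo Plus luminescence.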
D1 PAM – enhances dopamine response at the human D1 receptor | hit rate 0.036% among 360,000 | HEK293 TREx D1 cells, calcium flux, dopamine EC20 potentiation | AID 504651 | potentiation, % at 10 µM; in the data active means potentiation above about 30%; further: 0% is about no effect
* hit, by the source's call; ? = inconclusive; . = no result given. Rows were chosen to be rich in hits. Some 3.9% of all compounds tested hit in one or more screens of this group. Unless noted, the call rests on the fitted dose curve; in most records, active means well fitted inhibition curve with a large enough effect; inconclusive means small, poorly fitted or top-dose-only effect, or effect the other way; inactive means flat fitted curve, though single readings scatter.

SMILES	USP2a block	Eya2 phos inh	D1 antag	D1 agonist	GALK inhibitor	D1 PAM
Cc1[nH]c2ccccc2c1C(=O)C(=O)N1CC=C(c2ccccc2)CC1	-8.6%	-2.8%	-37.4*	24.5	-1.1%	-2.0
CSc1nnc(N2C(=O)C(O)=C(C(=O)c3ccco3)C2c2cccc(Cl)c2)s1 (stereo not drawn)	-1.5%	-2.1%	-6.8	15.0	2.8%	3.5
O=C(Nc1nccs1)c1ccc(CSc2ccccc2)o1	2.2%	-0.8%	-40.3*	2.2	3.4%	-6.8
Cn1c(=O)[nH]c(=O)c2c1nc(SCC(O)CO)n2Cc1ccccc1Cl (stereo not drawn)	-0.3%	-2.0%	-64.0*	0.8	2.0%	-3.2
O=C1C2CC=CCC2C(=O)N1c1ccc(N2CCN(c3ccccn3)CC2)c([N+](=O)[O-])c1 (stereo not drawn)	-0.1%	-12.5%	-36.1*	13.5	4.5%	-3.6
CC(=O)Nc1cccc(NC(=O)Cc2cccs2)c1	-1.0%	7.0%	-6.1	0.8	-2.4%	-2.8
Cc1csc(NC(=O)c2cc3c(s2)CCCC3)n1	-9.9%	-37.5%	-43.8*	10.9	3.0%	-12.1
CCOc1ccc(NS(=O)(=O)c2ccc(-c3cc(C)no3)s2)cc1	.	.	-9.0	14.2	.	-4.0
CCN(CC)CCN(C(=O)c1ccc(C(=O)c2ccccc2)cc1)c1nc2cc3c(cc2s1)OCO3	-0.1%	-0.7%	-10.4	5.4	-4.1%	0.5
CSc1nnc2c3ccccc3n(Cc3ccccc3)c2n1	1.0%	9.6%	-56.5*	1.3	-2.1%	-6.4
CC[N+]1=C(C)C(C)(C)c2cc(C)ccc21	4.1%	6.0%	-33.9*	17.0	5.1%	-7.4
COc1cc(C2CC(=O)Oc3c(C(CCN4CCN(c5ccccc5)CC4)c4ccc(N(C)C)cc4)c(OC)cc(OC)c32)cc(OC)c1OC (stereo not drawn)	5.8%	-1.9%	-37.6*	3.2	3.0%	-1.4
O=C(Nc1ccc(Cl)cc1)c1cnn2c1NC(c1ccccc1)=CC2c1ccccc1 (stereo not drawn)	.	.	-11.4	4.9	.	-4.3
COc1ccc(Cl)cc1C(=O)NNC(=S)NC(=O)c1cc(-c2ccc(Cl)cc2)nc2ccccc12	0.8%	18.5%	-9.4	10.1	.	4.5
Cc1cc2ccccc2n1CCNC(=O)c1ccc(S(=O)(=O)N2CCCCC2)cc1	-2.2%	-18.3%	27.9	60.8*	0.6%	2.6
CCN(CC)S(=O)(=O)c1ccc(NC(=O)c2ccccc2N(C)S(C)(=O)=O)cc1	2.0%	7.1%	-24.0	-0.2	1.2%	-0.7
CC(=O)NC(Cc1ccc(F)cc1)C(=O)NC1CCN(S(=O)(=O)c2ccccc2)CC1 (stereo not drawn)	4.1%	-14.7%	7.6	1.2	0.9%	-7.0
COc1ccc2c(c1)c(N1CCCC1=O)c(C(=O)Nc1ccc(Cl)cc1C)n2C	.	.	-4.8	3.6	.	-1.9
CN1/C(=C\C=[N+](C)c2ccccc2)C(C)(C)c2ccccc21	1.2%	-7.3%	.	.	-1.2%	.
O=c1ccc2cc(O)c(O)cc2o1	0.1%	-0.2%	-41.1*	1.6	.	-3.5
O=[S+]([O-])(c1ccc2nsnc2c1)N1CCN([S+](=O)([O-])c2c(F)cccc2F)CC1	.	.	8.0	1.9	.	-3.1
COc1cccc(OCC(=O)NNC(=O)c2ccc3ccccc3c2O)c1	-1.9%	15.2%	-37.1*	9.3	-2.2%	-6.3
COc1cc(OC)c(CN2CCc3c([nH]c4ccccc34)C2)cc1Br	4.1%	-2.9%	-48.8*	7.0	-6.1%	-8.7
Cc1c2c(n3c(nc4ccccc43)c1C#N)N(CCN1CCOCC1)CC2	5.3%	-3.1%	-37.5*	-0.3	-1.0%	-2.0
CCN(CC)CCNC(=O)c1ccc(NC(=O)C2CCN(S(=O)(=O)c3ccc4c(c3)OCCO4)CC2)cc1	1.5%	-3.8%	-3.3	2.2	.	-5.5
COc1ccccc1N1CCN(C(=O)c2ccc3[nH]c(C)c(C)c3c2)CC1	2.7%	-1.4%	13.3	2.0	-0.5%	-5.8
COc1ccc(N=Cc2sc(O)c3ccccc23)cc1	13.2%	?	-82.1*	544.1*	-0.6%	8.8

Compound activity: PubChem, National Center for Advancing Translational Sciences (NCATS)
